The text below walks through data of ChEMBL document CHEMBL3988442, “University of Dundee, Small-Polar-MMV Screening Library” (2021).

What all share (design): scale not given: direction of the effect not stated beside the values
Experiment [1] addresses Protein translocase subunit SecA (Escherichia coli (strain K12)) (UniProt P10408). Description: Assay to Identify E. coli SecA ATPase Inhibitors. Type of experiment: functional. Particulars: 30 µM.
The target in experiment [2] is T1, Ubiquitin-activating enzyme e1, putative (Leishmania donovani (strain BPK282A1)) (UniProt E9BSI1).
T1 sequence (whole entry): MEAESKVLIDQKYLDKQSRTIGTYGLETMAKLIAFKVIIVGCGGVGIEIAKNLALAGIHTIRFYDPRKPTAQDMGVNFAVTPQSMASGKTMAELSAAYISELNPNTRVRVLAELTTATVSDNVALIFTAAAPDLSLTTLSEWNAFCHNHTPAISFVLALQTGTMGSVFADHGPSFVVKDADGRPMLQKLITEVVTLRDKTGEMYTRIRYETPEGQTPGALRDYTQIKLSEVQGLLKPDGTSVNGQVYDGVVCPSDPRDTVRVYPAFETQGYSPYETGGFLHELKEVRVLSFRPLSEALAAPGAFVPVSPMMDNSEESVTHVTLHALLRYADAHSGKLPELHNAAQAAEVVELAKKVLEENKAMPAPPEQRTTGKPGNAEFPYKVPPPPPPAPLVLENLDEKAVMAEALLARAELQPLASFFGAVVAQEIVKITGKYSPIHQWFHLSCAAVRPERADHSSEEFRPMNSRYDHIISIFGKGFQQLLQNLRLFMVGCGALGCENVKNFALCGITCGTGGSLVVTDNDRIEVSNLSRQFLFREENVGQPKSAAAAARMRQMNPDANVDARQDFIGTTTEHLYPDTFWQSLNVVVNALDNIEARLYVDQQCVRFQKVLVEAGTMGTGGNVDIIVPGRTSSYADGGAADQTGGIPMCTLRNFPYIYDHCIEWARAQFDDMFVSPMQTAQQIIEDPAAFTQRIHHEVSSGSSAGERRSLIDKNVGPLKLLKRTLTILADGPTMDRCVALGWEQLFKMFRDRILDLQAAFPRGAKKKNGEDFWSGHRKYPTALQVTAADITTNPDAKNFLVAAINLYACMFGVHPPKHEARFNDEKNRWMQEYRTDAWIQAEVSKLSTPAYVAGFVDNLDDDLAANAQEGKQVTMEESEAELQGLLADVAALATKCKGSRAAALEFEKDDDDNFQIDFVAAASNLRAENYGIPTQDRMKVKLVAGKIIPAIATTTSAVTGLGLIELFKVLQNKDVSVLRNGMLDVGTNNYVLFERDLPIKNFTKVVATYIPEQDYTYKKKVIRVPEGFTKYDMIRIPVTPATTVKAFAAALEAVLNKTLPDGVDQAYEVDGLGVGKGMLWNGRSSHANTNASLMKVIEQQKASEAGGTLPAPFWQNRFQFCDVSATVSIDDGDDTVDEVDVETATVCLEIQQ
Description: Leishmania donovani Ubiquitin Activating Enzyme (LdE1). In kind it is functional. Particulars: 30 µM.

The target of experiment [3] is AMP-activated protein kinase, AMPK (Homo sapiens) (UniProt P54646+O43741+P54619+Q9UGJ0+Q9Y478+Q13131+Q9UGI9). In words: AMP-dependent Kinase enzyme assay. An in vitro enzyme assay that detects ADP turnover that is directly proportional to AMPK activity. This uses naive AMPK that is activated during the assay with MK-8722. In kind it is functional. Particulars: 30 µM.

Experiment [4] has as its target Sialic acid-binding Ig-like lectin 9 (Homo sapiens) (UniProt Q9Y336). In words: Hs-Siglec9 ALPHAscreen SOP 20170721. Particulars: 10 µM. Background: In Alpha technology, singlet oxygen from a donor bead excites a nearby acceptor bead.
Another experiment deals with Trypanosoma cruzi. In words: Trypanosoma cruzi phosphomannomutase and mannose-1-phosphate guanylyltransferase assay. Type of experiment: functional. To be noted: 10 µM.
The target in experiment [5] is T2, Arginase-2, mitochondrial (Homo sapiens) (UniProt P78540).
T2 sequence (whole entry): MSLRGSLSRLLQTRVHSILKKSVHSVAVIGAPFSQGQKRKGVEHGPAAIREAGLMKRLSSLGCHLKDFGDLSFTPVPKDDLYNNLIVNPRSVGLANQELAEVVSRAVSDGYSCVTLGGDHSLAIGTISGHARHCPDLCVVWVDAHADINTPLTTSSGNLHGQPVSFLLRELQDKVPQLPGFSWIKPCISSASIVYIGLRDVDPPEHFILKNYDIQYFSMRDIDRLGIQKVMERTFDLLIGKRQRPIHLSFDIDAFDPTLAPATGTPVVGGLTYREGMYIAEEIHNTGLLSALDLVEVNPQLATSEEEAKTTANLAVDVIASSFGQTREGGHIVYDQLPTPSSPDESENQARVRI
In words: in vitro enzyme assay to detect the production of urea directly proportional to the activity of Arginase II. Further: in the data most compounds retested in dose-response had high values. In kind it is functional. To be noted: 33.3 µM.

The target in experiment [6] is T3, Proteasome subunit beta (Trypanosoma cruzi) (UniProt O96673).
T3 sequence (whole entry): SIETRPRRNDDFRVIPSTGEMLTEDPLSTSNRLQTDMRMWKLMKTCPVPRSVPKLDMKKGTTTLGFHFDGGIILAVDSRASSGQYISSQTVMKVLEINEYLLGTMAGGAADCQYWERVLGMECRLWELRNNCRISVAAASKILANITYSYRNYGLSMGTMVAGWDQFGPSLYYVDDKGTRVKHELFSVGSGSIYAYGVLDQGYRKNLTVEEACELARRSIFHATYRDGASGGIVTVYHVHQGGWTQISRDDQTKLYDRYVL
Description: Trypanosoma cruzi proteasome chymotrypsin-like activity (TcProtChymo) assay. Further: in the data most compounds retested in dose-response had high values. In kind it is functional. To be noted: 9.37 µM.

The species entered for a further experiment is Homo sapiens. Description: To identify inhibition of the IFN signalling (Jak-Stat) pathway via expression of an eGFP reporter gene under the control of an IFN-stimulated response element (ISRE) containing MxA promoter. Type of experiment: functional. To be noted: 30 µM. A general note: A reporter such as luciferase makes a cellular process visible.

The target in experiment [7] is T4, Tyrosyl-tRNA synthetase, putative (Trypanosoma cruzi (strain CL Brener)) (UniProt Q4DSP6).
T4 sequence (whole entry): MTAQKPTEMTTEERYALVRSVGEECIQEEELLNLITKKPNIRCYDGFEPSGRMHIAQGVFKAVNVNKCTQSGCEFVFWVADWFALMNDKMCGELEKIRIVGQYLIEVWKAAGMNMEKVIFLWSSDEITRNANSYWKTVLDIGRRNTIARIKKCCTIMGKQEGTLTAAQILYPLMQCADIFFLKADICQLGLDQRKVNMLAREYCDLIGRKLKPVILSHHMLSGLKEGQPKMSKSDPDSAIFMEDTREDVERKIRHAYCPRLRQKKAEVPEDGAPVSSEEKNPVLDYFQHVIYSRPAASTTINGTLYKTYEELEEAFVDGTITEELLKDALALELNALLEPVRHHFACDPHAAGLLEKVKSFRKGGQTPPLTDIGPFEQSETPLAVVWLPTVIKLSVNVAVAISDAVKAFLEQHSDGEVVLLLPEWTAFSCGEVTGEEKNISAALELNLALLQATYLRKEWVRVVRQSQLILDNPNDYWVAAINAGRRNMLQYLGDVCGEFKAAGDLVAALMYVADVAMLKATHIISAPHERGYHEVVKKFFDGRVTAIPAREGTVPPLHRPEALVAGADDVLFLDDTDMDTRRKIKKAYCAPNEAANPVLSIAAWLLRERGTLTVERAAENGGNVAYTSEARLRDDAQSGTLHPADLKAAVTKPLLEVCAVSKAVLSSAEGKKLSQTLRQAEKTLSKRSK
Description: Trypanosoma cruzi tyrosyl tRNA synthetase (TcYRS) _High Tyrosine SOP. Further: in the data most compounds retested in dose-response had high values. Type of experiment: functional. To be noted: 30 µM.

The target in experiment [8] is T4, Tyrosyl-tRNA synthetase, putative (Trypanosoma cruzi (strain CL Brener)). Description: Trypanosoma cruzi tyrosyl tRNA synthetase (TcYRS) SOP. Type of experiment: functional. Particulars: 30 µM.
In experiment [9] the target is Chromo domain-containing protein 1 (Saccharomyces cerevisiae (strain ATCC 204508 / S288c) (Baker's yeast)) (UniProt P32657). Description: ScCHD-1 Enzyme Inhibition Assay. Further: in the data most compounds retested in dose-response had high values. In kind it is functional. Particulars: 30 µM.
Sequence of Chromo domain-containing protein 1 (Saccharomyces cerevisiae (strain ATCC 204508 / S288c) (Baker's yeast)) (P32657 whole entry, the tested form may be a part): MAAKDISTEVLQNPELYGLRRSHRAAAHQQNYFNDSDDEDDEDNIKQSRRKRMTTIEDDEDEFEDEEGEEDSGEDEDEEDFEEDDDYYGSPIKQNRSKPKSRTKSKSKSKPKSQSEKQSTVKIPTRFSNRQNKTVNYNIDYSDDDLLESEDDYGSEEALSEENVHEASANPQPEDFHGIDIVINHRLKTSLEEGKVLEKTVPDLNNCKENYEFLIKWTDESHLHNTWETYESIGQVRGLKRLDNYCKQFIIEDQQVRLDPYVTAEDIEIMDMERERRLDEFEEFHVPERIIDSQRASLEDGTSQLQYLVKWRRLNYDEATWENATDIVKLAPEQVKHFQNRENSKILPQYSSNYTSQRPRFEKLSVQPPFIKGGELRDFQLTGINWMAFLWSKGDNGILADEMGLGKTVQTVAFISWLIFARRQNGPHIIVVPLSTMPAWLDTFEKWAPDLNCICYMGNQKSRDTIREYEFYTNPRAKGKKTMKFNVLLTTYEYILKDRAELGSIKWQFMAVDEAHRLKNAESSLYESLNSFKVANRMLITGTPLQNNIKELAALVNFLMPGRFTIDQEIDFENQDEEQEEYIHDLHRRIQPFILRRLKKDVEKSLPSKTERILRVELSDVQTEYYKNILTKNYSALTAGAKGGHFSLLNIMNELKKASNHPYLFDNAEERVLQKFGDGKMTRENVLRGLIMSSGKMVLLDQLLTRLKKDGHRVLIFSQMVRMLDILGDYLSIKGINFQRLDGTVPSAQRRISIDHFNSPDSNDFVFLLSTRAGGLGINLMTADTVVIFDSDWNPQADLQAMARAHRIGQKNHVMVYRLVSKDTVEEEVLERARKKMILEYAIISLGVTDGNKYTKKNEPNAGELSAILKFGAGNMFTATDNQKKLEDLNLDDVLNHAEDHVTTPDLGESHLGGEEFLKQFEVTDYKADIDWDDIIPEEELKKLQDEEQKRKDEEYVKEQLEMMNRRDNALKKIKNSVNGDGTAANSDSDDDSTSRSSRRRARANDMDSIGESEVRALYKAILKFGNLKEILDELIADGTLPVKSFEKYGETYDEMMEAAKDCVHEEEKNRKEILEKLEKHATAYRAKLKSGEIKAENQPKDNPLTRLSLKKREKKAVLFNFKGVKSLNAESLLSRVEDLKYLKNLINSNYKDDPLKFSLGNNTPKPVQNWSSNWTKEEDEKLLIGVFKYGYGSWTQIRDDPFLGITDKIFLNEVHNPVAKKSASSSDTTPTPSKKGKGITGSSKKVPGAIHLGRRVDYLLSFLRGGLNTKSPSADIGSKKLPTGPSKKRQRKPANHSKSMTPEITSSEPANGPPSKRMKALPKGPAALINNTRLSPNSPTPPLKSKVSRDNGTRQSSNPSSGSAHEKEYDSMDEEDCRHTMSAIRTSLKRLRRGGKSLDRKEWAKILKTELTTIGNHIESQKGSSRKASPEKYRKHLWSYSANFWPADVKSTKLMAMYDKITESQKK

Each structure is given as a SMILES string. For some of these results: Measured potencies and affinities stand elsewhere.

Sequence of Protein translocase subunit SecA (Escherichia coli (strain K12)) (P10408 whole entry): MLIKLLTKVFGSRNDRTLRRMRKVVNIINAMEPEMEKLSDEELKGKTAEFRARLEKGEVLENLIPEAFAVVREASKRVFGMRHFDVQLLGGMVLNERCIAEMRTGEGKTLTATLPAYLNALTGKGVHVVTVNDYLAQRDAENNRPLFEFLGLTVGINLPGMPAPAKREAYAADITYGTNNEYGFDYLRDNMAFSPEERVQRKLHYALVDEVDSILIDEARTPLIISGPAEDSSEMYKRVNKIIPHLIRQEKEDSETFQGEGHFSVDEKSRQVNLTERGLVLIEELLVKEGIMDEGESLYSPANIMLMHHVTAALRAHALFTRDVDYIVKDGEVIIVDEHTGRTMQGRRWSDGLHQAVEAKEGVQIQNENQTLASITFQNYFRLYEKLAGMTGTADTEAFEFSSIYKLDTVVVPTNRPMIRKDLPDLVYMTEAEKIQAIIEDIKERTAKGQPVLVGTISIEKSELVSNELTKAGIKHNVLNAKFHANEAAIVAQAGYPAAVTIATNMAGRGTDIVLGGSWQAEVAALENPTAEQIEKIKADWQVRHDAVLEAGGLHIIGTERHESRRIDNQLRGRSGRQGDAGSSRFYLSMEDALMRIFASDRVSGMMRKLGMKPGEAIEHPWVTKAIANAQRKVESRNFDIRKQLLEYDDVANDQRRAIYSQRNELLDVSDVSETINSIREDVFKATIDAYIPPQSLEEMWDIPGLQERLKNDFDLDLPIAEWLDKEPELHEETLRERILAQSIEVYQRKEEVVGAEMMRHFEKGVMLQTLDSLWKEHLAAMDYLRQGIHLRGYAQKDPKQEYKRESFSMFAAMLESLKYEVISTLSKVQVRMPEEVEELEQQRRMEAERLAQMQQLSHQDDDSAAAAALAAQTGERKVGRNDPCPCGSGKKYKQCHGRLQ
Sequence of Sialic acid-binding Ig-like lectin 9 (Homo sapiens) (Q9Y336 whole entry): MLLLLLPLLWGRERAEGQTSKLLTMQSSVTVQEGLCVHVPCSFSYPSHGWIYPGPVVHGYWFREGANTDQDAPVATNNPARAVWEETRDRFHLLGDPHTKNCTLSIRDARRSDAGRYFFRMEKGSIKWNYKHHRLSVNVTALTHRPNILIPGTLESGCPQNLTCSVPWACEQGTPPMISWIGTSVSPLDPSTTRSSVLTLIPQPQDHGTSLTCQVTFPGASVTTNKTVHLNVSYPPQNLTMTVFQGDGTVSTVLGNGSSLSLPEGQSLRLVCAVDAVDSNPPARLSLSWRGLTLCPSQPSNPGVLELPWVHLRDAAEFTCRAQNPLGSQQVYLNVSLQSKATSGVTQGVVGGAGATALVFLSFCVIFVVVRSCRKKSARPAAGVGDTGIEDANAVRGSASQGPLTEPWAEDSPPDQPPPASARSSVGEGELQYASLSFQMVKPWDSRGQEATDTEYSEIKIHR

As to `CC(C)Cc1noc(CN2CCN(CCO)CC2)n1`, the Percent Effect in experiment [1] was -0.954%; in experiment [2], 10.5%; in experiment [3], 1.51%; in [4], -0.0672%; with Trypanosoma cruzi it was -2.07%; in experiment [5] it was 0.766%. For the same compound, the Percent Effect in experiment [6] was 12%; in the experiment filed under Homo sapiens, 11.2%; in experiment [7], 3.43%; in experiment [8], 9.76%; in experiment [9], -8.48%.
For `Cc1nn(C)c(C)c1C1CCCN1CC(=O)Nc1ccncc1` (stereo not drawn), the Percent Effect in experiment [1] was -3.89%; in experiment [2], -2.7%; in experiment [3], -12%; in experiment [4] it was -1.63%; in the experiment with Trypanosoma cruzi, -3.49%; in experiment [5], 4.41%. Besides, the Percent Effect was -2.88% in experiment [6]; 7.51% in the experiment filed under Homo sapiens; -0.493% in [7]; -11.1% in experiment [8]; 4.66% in experiment [9].
For the compound `CC(C)c1nnc2n1CCN(C(=O)c1ccc(-n3cnnc3)cc1)C2`, the Percent Effect was -9.19% in [1]; -10.4% in [2]; -7.99% in experiment [3]; -9.83% in experiment [4]; 8.13% with Trypanosoma cruzi; -7.79% in experiment [5]. For the same compound, the Percent Effect was 13.5% in experiment [6]; 0.957% in the experiment listed under Homo sapiens; 5.71% in [7]; 18.8% in [8]; -23.7% in [9].
Turning to `CN(C)S(=O)(=O)N1CCN(c2nccc(C(F)(F)F)n2)CC1`, the Percent Effect in [1] is -2.09%; in [2], 5.48%; in experiment [3] it was 8.09%; in [4], 4.91%; in the experiment on Trypanosoma cruzi, 7.64%; in experiment [5], 0.909%. The Percent Effect in experiment [6] is 10.5%; in the experiment filed under Homo sapiens, 9.93%; in [7] it was 5.38%; in experiment [8], 12.5%; in experiment [9], -3.75%.
In the case of `COCC1CC2(CCN(C(=O)c3ccc(OC)c(Cl)c3)CC2)CO1` (stereo not drawn), the Percent Effect in experiment [1] was 4.75%; in [2], 15.6%; in experiment [3], -2.46%; in [4], -7.51%; in the experiment on Trypanosoma cruzi it was -5.82%; in experiment [5] it was 9.68%. Further, the Percent Effect was 13.8% in experiment [6]; 15.9% in the experiment filed under Homo sapiens; -1.06% in experiment [7]; 3.85% in experiment [8]; -9.46% in experiment [9].
On to `CN(C)Cc1nnc(C2CCN(c3nccc(N)n3)CC2)n1C1CC1`, for which the Percent Effect in experiment [1] is -4.19%; in [2], 1.39%; in experiment [3] it was -3.33%; in experiment [4], -0.797%; with Trypanosoma cruzi, 1.26%; in [5], 0.442%. The Percent Effect in [6] is 8.42%; in the experiment filed under Homo sapiens, -31.4%; in experiment [7] it was 5.26%; in experiment [8], 5.13%; in experiment [9], -3.78%.
Take `CS(=O)(=O)NCCCNC(=O)c1cccc(-n2cccc2)c1`: the Percent Effect in [1] was -5.41%; in experiment [2], 15.8%; in experiment [3], 0.491%; in [4] it was -5%; in the experiment on Trypanosoma cruzi, 2.04%; in experiment [5] it was 1.18%. Also, the Percent Effect in experiment [6] is 15.8%; in the experiment filed under Homo sapiens, 1.58%; in [7], 1.06%; in [8] it was 13%; in experiment [9], -6.62%.
As for `CC1CCc2nc(O)c(C(=O)NCCN(C)C)cc2C1` (stereo not drawn), the Percent Effect was -6.34% in experiment [1]; 4% in experiment [2]; -0.0231% in [3]; 6.09% in experiment [4]; 1.38% with Trypanosoma cruzi; -6.51% in experiment [5]. For the same compound, the Percent Effect was 14.8% in [6]; -2.83% in the experiment filed under Homo sapiens; 1.06% in experiment [7]; 2.56% in [8]; -5.39% in experiment [9].
